Hit rate of the full screen: of about 5,500 compounds, about 2,000 (36%) were called active. Not shown: some 18% with an inconclusive outcome. No stated cut-off is given here; in the data, active means normalized growth mostly below about 0.91 (no sharp cut-off); inconclusive means no clear call, values can overlap the other calls; inactive means mostly above about 0.92. This is one part of the list.
Test: chemical genetic growth profiling, strain panel (AID 1159580);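 further: tested at 20 µM; growth read once vehicle control cultures reached saturation at 30 °C; 1 = growth at the plate median or of vehicle wells; lower values mean less growth of the strain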
Conditions: S. cerevisiae deletion strains, growth OD
[1] = locus YGR078C, strain PAC10, active compounds read low
[2] = locus YJR075W, strain HOC1, active compounds read low
[3] = locus YMR263W, strain SAP30, active compounds read low
[4] = locus YNL128W, strain TEP1, active compounds read low
[5] = locus YNL153C, strain GIM3, active compounds read low
[6] = locus YNL322C, strain KRE1, active compounds read low
[7] = locus YPL055C, strain LGE1, active compounds read low
[8] = locus YPL241C, strain CIN2, active compounds read low
[9] = locus YAL013W, strain DEP1, active compounds read low
[10] = locus YBR229C, strain ROT2, active compounds read low
[11] = locus YDL101C, strain DUN1, active compounds read low
[12] = locus YDL134C, strain PPH21, active compounds read low
[13] = locus YEL061C, strain CIN8, active compounds read low
[14] = locus YHR030C, strain SLT2, active compounds read low
[15] = locus YJR043C, strain POL32, active compounds read low
[16] = locus YKL190W, strain CNB1, active compounds read low
[17] = locus YLR039C, strain RIC1, active compounds read low
[18] = locus YLR262C, strain YPT6, active compounds read low
[19] = locus YMR307W, strain GAS1, active compounds read low

Measured: normalized growth

Cn1cc(C(F)(F)F)nc1-c1ccc(OCC(O)CNCCOc2ccc(O)c(C(N)=O)c2)cc1 (stereo not given)
inactive: locus YAL040C, strain CLN3, active compounds read low 0.996 | locus YCL061C, strain MRC1 (second series), active compounds read low 1 | locus YDR363W, strain ESC2, active compounds read low 1.01 | locus YER002W, strain NOP16, active compounds read low 1.04 | [1] 1.01 | [2] 1 | [3] 1.01 | [4] 1.02 | [5] 1.01 | locus YNL175C, strain NOP13, active compounds read low 1.05 | locus YNL197C, strain WHI3, active compounds read low 1.03 | locus YNL224C, strain SQS1, active compounds read low 1.04 | [6] 1.03 | locus YOR083W, strain WHI5 (second series), active compounds read low 0.987 | [7] 1.01 | [8] 1

CC(C)(C)c1ccc(CSc2nc(N)cc(=O)[nH]2)cc1
inactive: [9] 0.993 | [10] 1.02 | locus YCL061C, strain MRC1, active compounds read low 0.998 | [11] 0.981 | [12] 1.01 | locus YDR150W, strain NUM1, active compounds read low 0.949 | [13] 0.995 | [1] 1 | locus YGR229C, strain SMI1, active compounds read low 1.01 | [14] 0.988 | locus YHR087W, strain rtc3, active compounds read low 0.993 | locus YJL187C, strain SWE1, active compounds read low 0.985 | [15] 1.01 | [2] 1.01 | [16] 1.02 | [17] 1.02 | locus YLR058C, strain SHM2 (second series), active compounds read low 1.01 | locus YLR085C, strain ARP6, active compounds read low 0.898 | [18] 1.09 | locus YML094W, strain GIM5, active compounds read low 0.975 | locus YMR219W, strain ESC1, active compounds read low 1 | [3] 1.01 | [19] 0.855 | [4] 1.01 | [5] 1.01 | locus YNL298W, strain CLA4 (second series), active compounds read low 1.01 | [6] 1 | locus YNR030W, strain Alg12, active compounds read low 1.01 | [7] 0.862 | [8] 0.972 | locus YPR135W, strain CTF4, active compounds read low 0.949

CC(=O)Oc1cccc(C(=O)O)c1OC(C)=O
inactive: [9] 1.01 | locus YBR021W, strain FUR4, active compounds read low 0.987 | [10] 1 | locus YCL029C, strain bik1, active compounds read low 1 | locus YDL035C, strain GPR1, active compounds read low 1.03 | locus YDL074C, strain BRE1, active compounds read low 1.01 | [11] 1.01 | [12] 1.01 | locus YDL185W, strain tfp1, active compounds read low 1.02 | locus YDL192W, strain arf1, active compounds read low 1.02 | locus YDR101C, strain arx1, active compounds read low 0.985 | locus YDR162C, strain NBP2, active compounds read low 1.02 | locus YDR318W, strain mcm21, active compounds read low 1.01 | locus YDR388W, active compounds read low 1.01 | locus YDR502C, strain sam2, active compounds read low 1 | [13] 1.01 | locus YER110C, active compounds read low 1.02 | locus YER155C, strain BEM2, active compounds read low 1 | locus YER167W, strain BCK2, active compounds read low 1.01 | locus YGL078C, strain dbp3, active compounds read low 1.01 | locus YGL086W, strain mad1, active compounds read low 0.997 | locus YGL248W, strain PDE1, active compounds read low 1.01 | [1] 1.01 | locus YGR135W, strain pre9, active compounds read low 1.04 | locus YGR252W, strain gcn5, active compounds read low 1 | [14] 1.01 | locus YHR079C, strain IRE1 (second series), active compounds read low 1.01 | locus YHR094C, strain hxt1, active compounds read low 1.01 | locus YHR129C, strain ARP1, active compounds read low 1.01 | locus YHR200W, strain rpn10, active compounds read low 1.02 | locus YIL066C, strain RNR3, active compounds read low 1.01 | locus YIL073C, strain SPO22, active compounds read low 1.05 | locus YIL125W, strain kgd1, active compounds read low 1.01 | locus YIR030C, strain dcg1, active compounds read low 1.01 | locus YJL095W, strain BCK1, active compounds read low 1.01 | locus YJL134W, strain LCB3, active compounds read low 1 | locus YJL168C, strain set2, active compounds read low 1.02 | locus YJL187C, strain SWE1 (second series), active compounds read low 1.01 | [15] 1.01 | [2] 1.03 | locus YKL009W, strain mrt4, active compounds read low 1.03 | locus YKL068W, active compounds read low 1.01 | locus YKL085W, strain MDH1 (second series), active compounds read low 1.07 | locus YKL085W, strain MDH1, active compounds read low 1.07 | [16] 1.01 | locus YKR001C, strain vps1, active compounds read low 1.01 | [17] 1.02 | locus YLR058C, strain SHM2, active compounds read low 1.01 | locus YLR102C, strain apc9, active compounds read low 1.01 | [18] 1.02 | locus YLR268W, strain sec22, active compounds read low 1 | locus YLR330W, strain CHS5, active compounds read low 1.01 | locus YLR342W, strain FKS1 (second series), active compounds read low 1.04 | locus YLR371W, strain rom2, active compounds read low 1 | locus YLR418C, strain cdc73, active compounds read low 1.01 | locus YML016C, strain PPZ1, active compounds read low 1.01 | locus YML032C, strain rad52, active compounds read low 1.02 | locus YML124C, strain tub3, active compounds read low 1.02 | locus YMR078C, strain ctf18, active compounds read low 1.02 | locus YMR223W, strain ubp8, active compounds read low 1.04 | [19] 1.07 | locus YNL067W, strain RPL9B, active compounds read low 1.01 | [5] 0.997 | locus YNL233W, strain BNI4, active compounds read low 1 | locus YNL250W, strain rad50, active compounds read low 1.04 | locus YNL271C, strain bni1, active compounds read low 1.01 | locus YNL298W, strain CLA4, active compounds read low 1.02 | locus YNL307C, strain MCK1, active compounds read low 1.02 | [6] 1.01 | locus YNR052C, strain pop2, active compounds read low 1.01 | locus YOL006C, strain TOP1, active compounds read low 1.06 | locus YOL147C, strain pex11, active compounds read low 1.01 | locus YOR061W, strain CKA2, active compounds read low 1.01 | locus YOR069W, strain VPS5, active compounds read low 1.01 | locus YOR136W, strain idh2, active compounds read low 1.01 | locus YOR144C, strain elg1, active compounds read low 1.01 | locus YOR184W, strain ser1, active compounds read low 1.02 | locus YOR316C, strain cot1, active compounds read low 1.01 | locus YPR119W, strain clb2, active compounds read low 1.01 | locus YPR141C, strain kar3, active compounds read low 1 | locus YPR163C, strain tif3, active compounds read low 1.01 | locus YPR167C, strain met16, active compounds read low 1.01 | strain wtn01, active compounds read low 1.01
